Sampled rows, rich in hits. Any-hit rate of the full collection: about 2.9%.
TRPML1 blocker = human mucolipin-1 channel inhibition. TRPML1-inducible cells, Ca2+ dye fluorescence, FDSS; stronger effect = lower value; inhibition of EC80 agonist-evoked calcium signal. activity change, negative = inhibition, % (no concentration beside the values). 390,000 compounds, 0.02% hits; in the data active means activity change below about -50%; inconclusive means between about -30% and that limit;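 further: stimulus is agonist 54-4 at its EC80 concentration; on the % scale 0 is the no-effect control and ±100 the full control effect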
Target sequence (Q9GZU1 whole entry, looked up): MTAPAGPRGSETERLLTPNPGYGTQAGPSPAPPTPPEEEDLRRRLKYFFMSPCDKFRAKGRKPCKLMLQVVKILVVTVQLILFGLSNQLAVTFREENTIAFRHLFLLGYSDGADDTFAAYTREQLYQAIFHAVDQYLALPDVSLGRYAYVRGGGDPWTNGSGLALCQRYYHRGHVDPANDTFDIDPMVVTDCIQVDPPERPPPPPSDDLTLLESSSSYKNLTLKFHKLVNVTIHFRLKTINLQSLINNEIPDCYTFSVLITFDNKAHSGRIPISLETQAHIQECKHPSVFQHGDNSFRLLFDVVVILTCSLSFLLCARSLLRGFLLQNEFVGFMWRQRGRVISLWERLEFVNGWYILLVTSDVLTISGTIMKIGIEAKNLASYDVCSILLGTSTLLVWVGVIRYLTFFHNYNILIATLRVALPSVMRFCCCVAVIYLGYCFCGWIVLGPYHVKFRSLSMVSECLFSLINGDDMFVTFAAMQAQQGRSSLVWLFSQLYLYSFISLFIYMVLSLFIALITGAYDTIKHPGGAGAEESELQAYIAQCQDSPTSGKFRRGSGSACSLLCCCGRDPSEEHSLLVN
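Tet-induced TRPML1-DL cells loaded with Ca8 no-wash calcium dye were read kinetically on FDSS. Compound addition was followed by EC80 agonist 54-4 (4 uM final); inhibition was read over 110 s.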
D3 ag = agonists of human D3 dopamine receptor. P35462. D3R DiscoveRx beta-arrestin cells, luminescence, 90 min. max activation, %. 410,000 compounds, 0.58% hits. AID 652048; in the data active means max activation above about 30%; further: 0% is about no effect
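Cells at 1500/well, incubated overnight, then treated with pinned compounds (dopamine as control) for 90 min at 37 degrees C. DiscoveRx reagent added for 30 - 60 minutes at room temperature; luminescence read.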
D3 antag = D3 dopamine receptor (human) antagonism. P35462. D3R cells, DiscoveRx beta-arrestin luminescence, antagonist mode; stronger effect = lower value. max response, negative = inhibition, %. 360,000 compounds, 2.5% hits; in the data active means max response below about -50%; inconclusive means no clear call, values can overlap the other calls; further: on the % scale 0 is the no-effect control and ±100 the full control effect
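Cells plated overnight at 1500 cells/well, then exposed to library compounds with dopamine controls for 90 minutes at 37 degrees C. DiscoveRx reagent added for 30–60 minutes at room temperature; luminescence read, quantitative HTS format.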
TRPML1 agonist = activates the human TRPML1 channel; 410,000 compounds, 0.12% hits; TRPML1-expressing cells, Ca2+ dye fluorescence, FDSS; activation, % (concentration not given with the values); AID 624414; Q9GZU1; in the data active means activation above about 50%; inconclusive means mostly about 30% to 49%; further: 0% is about no effect
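Agonist activity was taken from a 110 s kinetic Ca2+ dye read on the FDSS after pinning compounds onto TRPML1-DL cells. The cells were seeded at 1,500/well with Tet inducer, incubated about 16 h, then dye-loaded at room temperature.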
Active calls of the source: *; ? = inconclusive; . = no result shown; ! = not confirmed by another sample.

SMILES	TRPML1 blocker	D3 ag	D3 antag	TRPML1 agonist
COc1ccc(/C=N/Nc2nnc(C)n2N)cc1OC	32	1	5	-1
CC1CC(C)CN(c2oc(-c3ccc(OCc4ccccc4Cl)cc3)nc2C#N)C1 (configuration not stated)	.	.	.	0
Cc1ccc(S(=O)(=O)Nc2ccc3c(c2)c(C(=O)OC(C)C)c(C)n3S(=O)(=O)c2ccc(C)cc2)cc1	-12	7	.	2
Cc1cc(OCCn2cnc3ccccc3c2=O)cc(C(C)C)c1	10	3	-25	-1
c1ccc(N2CCN(c3ncnc4c3oc3ccccc34)CC2)cc1	9	36*	90	3
COc1ccc(/C=C2\CCCC3C2=NN(C(=O)c2scnc2C)C3c2ccc(OC)c(OC)c2)cc1OC (configuration not stated)	9	72*	4	1
O=c1c(Br)c(Br)cnn1-c1ccccc1	19	-11	-72*	0
CC(C)CCn1nnnc1C(c1ccccc1)N1CCN(C)CC1 (configuration not stated)	7	2	-15	0
O=C(NC1CC1)c1cccc2c1C(=O)c1ccc(N3CCC(Cc4ccccc4)CC3)cc1S2(=O)=O	0	27	78	?
CC1(C)Cc2c(sc(NC(=O)c3ccc(C(=O)c4ccccc4)cc3)c2C#N)C(C)(C)N1	3	-19	-57*	0
Cn1cc(C(F)(F)F)nc1-c1ccc(OCC(O)CNCCOc2ccc(O)c(C(N)=O)c2)cc1 (configuration not stated)	-2	101*	-4	0
O=C(c1ccc2c(c1)OCCO2)N(Cc1cccnc1)c1nc2c(F)cccc2s1	15	-6	.	1
O=C(CNC(=O)c1ccccc1F)NNC(=O)c1ccccc1O	-10	-15	-59*	1
COc1ccc(CNC(=O)Nc2ccc3c(c2)c(=O)n(C)n3Cc2cccc(C(F)(F)F)c2)cc1	.	2	-14	-1
Cn1ncc2c(N3CCN(c4ccccc4F)CC3)ncnc21	9	30*!	29	0
CC(NC(=O)c1cccc(NC(=O)c2nsc3ccccc23)c1)c1ccccc1 (configuration not stated)	4	1	.	4
O=C(O)c1ccc(N=N/C(=N\Nc2ccc(C(=O)O)cc2)c2ccccc2)cc1	-6	-29	-53*	0
CCC(C)c1ccc(NC(=S)NC2CCN(Cc3ccccc3)CC2)cc1 (configuration not stated)	1	-13	?	4
CCOCc1c(C(=O)N2CCN(CCOc3ccc(Cl)cc3)CC2)oc2ccccc12	-13	108*	-10	5
CCOC(=O)C1CCCN(CCC(=O)Nc2ccc(Br)cc2)C1 (configuration not stated)	7	-16	-50*	-1
CN1C(=O)c2cccc3c(Cl)ccc(c23)C1=O	2	2	9	0
COc1ccccc1CNC(=O)c1cc(Sc2cccc(Cl)c2)nc2ccccc12	28	-14	.	1
Cc1ccc(C(c2sc3nc(-c4ccco4)nn3c2O)N2CCC3(CC2)OCCO3)cc1 (configuration not stated)	-4	1	.	3
COc1ccc(Cl)cc1NC(=O)c1noc2c1CCc1ccccc1-2	4	-10	.	0
N#Cc1c2ccc(O)cc2n2ccccc12	1	43*	66	20
SMILES	TRPML1 blocker	D3 ag	D3 antag	TRPML1 agonist
O=C(NCCCN1CCOCC1)c1cccc(NC(=O)c2ccccc2)c1	-9	-1	34	3
CO/N=C(\C(=O)N[C@@H]1C(=O)N2C(C(=O)O)=C(CSC(=O)c3ccco3)CS[C@H]12)c1csc(N)n1	.	-5	.	.
CCc1nc(SC)ncc1C(=O)NCc1cccc(Br)c1	-14	0	.	5
N=C(N)CCCOc1ccccc1-c1ccccc1	-8	-7	-17	0
O=C(Cc1csc(N2CCOCC2)n1)N/N=C/c1ccc(O)c(O)c1O	3	-13	-57*	0
O=C(NNC(=O)c1cc2cc(Br)ccc2oc1=O)c1ccc(O)cc1	-3	-1	-62*	4
CC(=O)c1ccc(OCC(=O)N2CCCCC2)cc1	.	-6	.	.
O=C(Cn1cc(COc2ccc(Cl)c(Cl)c2)nn1)NS(=O)(=O)c1ccccc1C(F)(F)F	.	-5	-67*	-1
Cc1ccc(F)c(C2C3C=CCC(C)C3C(=O)N2Cc2ccccc2)c1 (configuration not stated)	83	.	.	4
CCOc1ccccc1NC(=O)N(C)CCc1c(C)nn(CC)c1C	-21	-1	.	1
CCCCN(CC)CCCNC(=S)Nc1ccc2nc(N3CCN(CC)CC3)cc(C)c2c1	-1	12	-54*	0
O=C(NC1CCN(Cc2ccccc2)CC1)c1ccccc1OCc1ccccc1	24	-23	-99*	1
CC1CCCN(CCOc2ccc(Br)cc2)C1 (configuration not stated)	4	-33	-99*	-1
CC(=O)NNC(=O)CCC(=O)Nc1ccccc1	4	2	-80*	0
CCN1CCN(C2=CC3=CC(=C(C#N)C#N)CCC3CC2)CC1 (configuration not stated)	-7	-5	18	96*
C=CCc1ccccc1OCC(O)CNC(C)C (configuration not stated)	-9	-58	-60*	0
CC1CCN(CC(=O)N2c3ccccc3CC2C)CC1 (configuration not stated)	7	-7	-25	0
Cc1ccc2oc(=O)c3cc(C(=O)NCCCN4CCCCCC4)sc3c2c1	-11	-10	-12	-1
COc1ccc(NC(=O)c2ccc(CN3CCc4ccccc4C3)cc2)c(OC)c1	8	-29	-101*	2
CCCCC1=NN2C(=N)CC(=O)N=C2S1	3	6	-27	0
CCN(CC)c1ccc(N=Nc2ccc(S(=O)(=O)N(C)C)cc2)c(S(=O)(=O)NCC[n+]2ccccc2)c1	.	9	.	.
CC(C)(C)[C@H]1C=C(C(=O)N2CCOCC2)O[C@@H](OCc2ccc(CO)cc2)C1	-9	-35	-52*	-1
COc1ccccc1N1CCN(CC(O)COc2ccc3c(c2)OCO3)CC1 (configuration not stated)	-11	-14	-103*	1
NN=C1c2cc(S(=O)(=O)NCCO)ccc2-c2ccc(S(=O)(=O)NCCO)cc21	.	.	.	0
CCC(CC)=NNc1ccc(S(N)(=O)=O)cc1[N+](=O)[O-]	24	0	-13	2
SMILES	TRPML1 blocker	D3 ag	D3 antag	TRPML1 agonist
CCN(CC)CCN(Cc1cc2cc(C)c(C)cc2[nH]c1=O)C(=S)NCc1ccco1	4	-27	-72*	0
COc1ccc(NC(=O)Cn2cnc3c(oc4ccccc43)c2=O)cc1OC	-11	0	.	-1
COc1ccc(S(=O)(=O)N(CCN2CCOCC2)Cc2cc(OC)ccc2OC)cc1	-10	0	-27	2
O=C(NCCCN1CCOCC1)c1c(F)cccc1F	-15	-5	-13	1
CC(=O)Nc1ccc(-c2ccnc3c2CC(C(=O)Nc2ccc(Cl)c(C(F)(F)F)c2)O3)cc1 (configuration not stated)	.	-9	-66*	0
O=C(Nc1ccc(F)cc1)c1nc(S(=O)(=O)Cc2ccccc2)ncc1Cl	4	-22	-110*	1
Cc1ccc(C)c(NC(=O)C2CCCN2S(=O)(=O)c2ccc3c(c2)CCCC(=O)N3)c1 (configuration not stated)	-2	4	.	1
COc1ccc(CNC(=O)c2ccc(-n3cncn3)c3ccoc23)cc1OC	-15	10	0	2
